Measurements published in PubChem BioAssay (NCATS).
Results filed as inconclusive are left out. Calls of active or inactive are those of the source. The call rests on the fitted dose curve; in most records, active means well fitted inhibition curve with a large enough effect; inconclusive means small, poorly fitted or top-dose-only effect; inactive means flat fitted curve, though single readings scatter.

Assays:
7G8 = test: qHTS profiling for inhibitors of Plasmodium falciparum proliferation (AID 504749); further: nearly all actives have a fitted effect of over 60% in size;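 on activity, negative = inhibition: 0% = DMSO vehicle and full inhibition = artemisinin control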; conditions: P. falciparum in erythrocytes, SYBR Green DNA, 72 h; series mostly up to 28.7 µM
Procedure, shortened: (§1)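 SYBR Green fluorescence of parasite DNA, read after lysis and overnight dark incubation, measured growth over 72 h in erythrocyte culture at 0.3% parasitemia and 2.5% hematocrit. Data normalised to DMSO and 0.29 uM artemisinin, with plate-drift correction.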

AA1029 = test: as above; conditions: P. falciparum in erythrocytes, SYBR Green DNA, 72 h; series mostly up to 28.7 µM
Procedure, shortened: as §1

AS120 = test: as above; conditions: P. falciparum in erythrocytes, SYBR Green DNA, 72 h; series mostly up to 28.7 µM
Procedure, shortened: as §1

ATS95 = test: as above; conditions: P. falciparum in erythrocytes, SYBR Green DNA, 72 h; series mostly up to 28.7 µM
Procedure, shortened: as §1

C2A = test: as above; conditions: P. falciparum in erythrocytes, SYBR Green DNA, 72 h; series mostly up to 28.7 µM
Procedure, shortened: as §1

CP192 = test: as above; conditions: P. falciparum in erythrocytes, SYBR Green DNA, 72 h; series mostly up to 28.7 µM
Procedure, shortened: as §1

CP201 = test: as above; conditions: P. falciparum in erythrocytes, SYBR Green DNA, 72 h; series mostly up to 28.7 µM
Procedure, shortened: as §1

CP217 = test: as above; conditions: P. falciparum in erythrocytes, SYBR Green DNA, 72 h; series mostly up to 28.7 µM
Procedure, shortened: as §1

CP237 = test: as above; conditions: P. falciparum in erythrocytes, SYBR Green DNA, 72 h; series mostly up to 28.7 µM
Procedure, shortened: as §1

[1] = as above; conditions: P. falciparum in erythrocytes, SYBR Green DNA, 72 h
Procedure, shortened: as §1

3D7 = test: as above; conditions: P. falciparum in erythrocytes, SYBR Green DNA, 72 h; series mostly up to 28.7 µM
Procedure, shortened: as §1

ATS189 = test: as above; conditions: P. falciparum in erythrocytes, SYBR Green DNA, 72 h; series mostly up to 28.7 µM
Procedure, shortened: as §1

CP185 = test: as above; conditions: P. falciparum in erythrocytes, SYBR Green DNA, 72 h; series mostly up to 28.7 µM
Procedure, shortened: as §1

CP194 = test: as above; conditions: P. falciparum in erythrocytes, SYBR Green DNA, 72 h; series mostly up to 28.7 µM
Procedure, shortened: as §1

CP203 = test: as above; conditions: P. falciparum in erythrocytes, SYBR Green DNA, 72 h; series mostly up to 28.7 µM
Procedure, shortened: as §1

CP211 = test: as above; conditions: P. falciparum in erythrocytes, SYBR Green DNA, 72 h; series mostly up to 28.7 µM
Procedure, shortened: as §1

CP238 = test: as above; conditions: P. falciparum in erythrocytes, SYBR Green DNA, 72 h; series mostly up to 28.7 µM
Procedure, shortened: as §1

CP191 = test: as above; conditions: P. falciparum in erythrocytes, SYBR Green DNA, 72 h; series mostly up to 28.7 µM
Procedure, shortened: as §1

CP215 = test: as above; conditions: P. falciparum in erythrocytes, SYBR Green DNA, 72 h; series mostly up to 28.7 µM
Procedure, shortened: as §1

[2] = at 28.7 µM (top of the series), parasite line B
[3] = at 28.7 µM (top of the series), parasite line A
Potency means the concentration at half of the fitted maximal effect.

CN(CCCN1c2ccccc2CCc2ccccc21)CC(=O)c1ccc(Cl)cc1
active: Potency (7G8) 1.41 µM | Potency (AA1029) 7.94 µM | Potency (AS120) 12.6 µM | Potency (ATS95) 10 µM | Potency (CP217) 11.2 µM | Potency (CP237) 12.6 µM
inactive: Potency (C2A) | Potency (CP192) | Potency (CP201)

COc1ccc(C(=O)c2ccccc2O)c(O)c1
inactive: activity, negative = inhibition ([1]; at 12.8 µM (top of the series), parasite line A) -29.2% | Potency (3D7) | Potency (AA1029) | Potency (ATS189) | Potency (ATS95) | Potency (C2A) | Potency (CP185) | Potency (CP192) | Potency (CP194) | Potency (CP201) | Potency (CP203) | Potency (CP211) | Potency (CP238)
active: Potency (7G8) 3.16 µM | Potency (AS120) 3.98 µM

CCCN(CCc1cccs1)[C@H]1CCc2c(O)cccc2C1
active: Potency ([1]; parasite line B) 4.47 µM | Potency (3D7) 14.1 µM | Potency (7G8) 1 µM | Potency (AA1029) 5.01 µM | Potency (AS120) 7.08 µM | Potency (ATS189) 7.94 µM | Potency (ATS95) 7.94 µM | Potency (C2A) 11.2 µM | Potency (CP185) 11.2 µM | Potency (CP191) 10 µM | Potency (CP194) 13.5 µM | Potency (CP203) 6.75 µM | Potency (CP211) 10.7 µM | Potency (CP215) 15.1 µM | Potency (CP217) 11.2 µM | Potency (CP237) 3.16 µM | Potency (CP238) 10 µM

CC(=O)O[C@]1(C(C)=O)CC[C@H]2[C@@H]3C=C(Cl)C4=CC(=O)CC[C@]4(C)[C@H]3CC[C@@]21C
active: Potency ([1]; parasite line A) 12.6 µM | Potency (7G8) 11.2 µM | Potency (AA1029) 11.2 µM | Potency (AS120) 11.2 µM

CCCCCCCCCCCCOCCOCCOCCOCCOCCOCCOCCOCCOCCO
inactive: activity, negative = inhibition [1, 2] -26% | Potency (AA1029) | Potency (CP192) | Potency (CP194) | Potency (CP201) | Potency (CP203) | Potency (CP211) | Potency (CP215) | Potency (CP237)
active: Potency (7G8) 12.6 µM

CC(C)(C)NC[C@H](O)COc1nsnc1N1CCOCC1
active: Potency (3D7) 6.31 µM | Potency (7G8) 0.631 µM | Potency (ATS189) 5.62 µM | Potency (CP191) 7.08 µM | Potency (CP237) 5.01 µM
inactive: Potency (CP201)

CC1=C(C(=O)O)N2C(=O)[C@@H](NC(=O)[C@H](N)c3ccccc3)[C@H]2SC1
inactive: activity, negative = inhibition [1, 3] 3.04% | Potency (3D7) | Potency (7G8) | Potency (AA1029) | Potency (AS120) | Potency (ATS189) | Potency (ATS95) | Potency (C2A) | Potency (CP185) | Potency (CP191) | Potency (CP192) | Potency (CP194) | Potency (CP201) | Potency (CP203) | Potency (CP211) | Potency (CP215) | Potency (CP217) | Potency (CP237) | Potency (CP238)

CN1CCN(C2=Nc3ccccc3Sc3ccc(Cl)cc32)CC1
inactive: activity, negative = inhibition [1, 3] -8.05% | activity, negative = inhibition [1, 2] -25.1% | Potency (ATS189) | Potency (C2A) | Potency (CP185) | Potency (CP192) | Potency (CP211) | Potency (CP238)

CN1CCN(c2c(F)cc3c(=O)c(C(=O)O)cn4c3c2SCC4)CC1
inactive: activity, negative = inhibition [1, 2] -29% | Potency (3D7) | Potency (CP192) | Potency (CP194) | Potency (CP201) | Potency (CP203) | Potency (CP238)

CO[C@]12C[C@@H](COC(=O)c3cncc(Br)c3)CN(C)[C@@H]1Cc1cn(C)c3cccc2c13
inactive: activity, negative = inhibition [1, 3] -17.9% | Potency (3D7) | Potency (CP185) | Potency (CP192) | Potency (CP194) | Potency (CP201) | Potency (CP211) | Potency (CP217)

COc1cc(N)c(Cl)cc1C(=O)NC1CCN(Cc2ccccc2)CC1
inactive: activity, negative = inhibition ([1]; at 12.8 µM (top of the series), parasite line B) -11.7% | Potency (3D7) | Potency (AA1029) | Potency (AS120) | Potency (ATS189) | Potency (ATS95) | Potency (C2A) | Potency (CP185) | Potency (CP192) | Potency (CP194) | Potency (CP201) | Potency (CP203) | Potency (CP211) | Potency (CP215) | Potency (CP217) | Potency (CP237) | Potency (CP238)

CC(C)(C)CC(C)(C)c1ccc(O)c(-n2nc3ccccc3n2)c1
inactive: Potency (CP192) | Potency (CP194) | Potency (CP201) | Potency (CP203) | Potency (CP211) | Potency (CP215)
active: Potency (7G8) 5.01 µM | Potency (AA1029) 12.6 µM
